# A selection: hits, their analogues and other compounds. The true share with any hit is near 2.4%.
# KAT2A inh: inhibitors of human GCN5L2 histone acetyltransferase. GCN5L2 HAT assay, ThioGlo1 CoA-SH fluorescence. Potency, µM (titrated, usually from 58.9 µM), most hits filed as inhibitors. actives 0.21% (n = 390,000)
#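 Enzyme at 20nM final was mixed with library compounds for 15 min at room temperature. Peptide H3(1-25) at 75uM, acetyl-CoA at 70uM and ThioGlo1 at 50uM were then added. Plates were read immediately and after 20 min (Ex340nm/Em540nm).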
# Pol eta inh: DNA polymerase eta (human) inhibition; actives 1.2% (n = 390,000); recombinant Pol eta, fluorescent DNA replication assay; AID 588591; Q9Y253; Potency, µM (titrated, usually from 114 µM), usual class: inhibitors
#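 Pol eta (10 nM) was preincubated with compounds for 15 min at room temperature, after which fluorescent replication substrate (50 nM final) was added to start the reaction. Fluorescence was read kinetically at 0 and 10 min.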
# GLS inhibitor: glutaminase GLS (human) inhibition | GLS enzymatic activity, qHTS titration | Potency, µM (doses to about 45.5 µM), most hits filed as inhibitors | actives 0.21% (n = 410,000) | AID 624170
# Target sequence (O94925 whole entry, looked up): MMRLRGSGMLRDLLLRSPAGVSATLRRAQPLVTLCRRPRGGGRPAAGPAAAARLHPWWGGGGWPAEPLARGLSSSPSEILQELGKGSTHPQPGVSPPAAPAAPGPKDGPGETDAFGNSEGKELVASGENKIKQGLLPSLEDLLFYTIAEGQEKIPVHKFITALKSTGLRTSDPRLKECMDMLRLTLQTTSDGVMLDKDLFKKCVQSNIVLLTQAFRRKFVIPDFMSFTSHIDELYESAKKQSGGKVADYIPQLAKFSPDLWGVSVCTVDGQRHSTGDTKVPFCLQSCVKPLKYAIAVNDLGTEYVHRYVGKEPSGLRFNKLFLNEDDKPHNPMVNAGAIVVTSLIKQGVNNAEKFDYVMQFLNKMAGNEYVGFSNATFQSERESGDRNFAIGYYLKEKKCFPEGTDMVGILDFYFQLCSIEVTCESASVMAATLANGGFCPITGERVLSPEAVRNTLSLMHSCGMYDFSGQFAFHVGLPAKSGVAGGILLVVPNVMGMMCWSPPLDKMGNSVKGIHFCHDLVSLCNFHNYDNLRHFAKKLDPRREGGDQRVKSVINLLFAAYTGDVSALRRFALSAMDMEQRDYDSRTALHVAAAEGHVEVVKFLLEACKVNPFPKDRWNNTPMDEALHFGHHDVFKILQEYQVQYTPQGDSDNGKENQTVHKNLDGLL
#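 Human kidney-isoform GLS in 45 mM KH2PO4 pH 8.2, 0.02% Tween-20, with compound, started with 1mM L-Glutamine (added stock). Glutamate oxidase/HRP/Amplex red coupled fluorescence read at start and after 30 min at RT.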
# POLB inh: blocks human DNA polymerase beta activity | P06746 | Pol beta primer extension/strand displacement, fluorescence kinetic | Potency, µM (top dose mostly 114 µM), usual class: inhibitors | actives 1.3% (n = 340,000)
#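 Homogeneous kinetic assay of primer extension and strand displacement by 10 nM Pol beta, preincubated 15 min at room temperature with compound before 50 nM substrate (final) was added. Read at 0 and 10 min; four-parameter Hill fit.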
# Pol kappa inh: DNA polymerase kappa (human) inhibition; Q9UBT6; Potency, µM (doses to about 107 µM), hits mostly inhibitors; AID 588579; purified Pol kappa, fluorescent DNA synthesis assay, 10 min; actives 0.53% (n = 400,000)
#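 Inhibition of 10 nM Pol kappa is measured by a fluorescent read-out at 0 and 10 min following addition of 50 nM substrate (final), with a 15-min room-temperature compound preincubation.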
# POLI inh: DNA polymerase iota (human) inhibition. Q9UNA4. Pol iota fluorescent replication assay, 10 min. Potency, µM (titrated, usually from 115 µM), actives largely listed as inhibitors. actives 1% (n = 390,000). AID 588590
#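 Fluorescent replication assay read twice, at 0 min and 10 min after adding 50 nM (final) substrate. Enzyme (10 nM) and compounds were first incubated 15 min at room temperature; enzyme-free buffer wells were negative controls.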
# Numbers stand for hits; i = inactive; ? = inconclusive; nt = no result shown; ! = not confirmed by another sample; [ ] = another dose, or the depositor's remark. Calls follow the shape of the dose curve; as a rule, active = well fitted inhibition curve with a large enough effect; inconclusive = small, poorly fitted or top-dose-only effect, or another doubt; inactive = no such curve, though single readings can be large or run the other way.
SMILES,KAT2A inh,Pol eta inh,GLS inhibitor,POLB inh,Pol kappa inh,POLI inh
Cc1ccc(C2C(C#N)=C(N)Oc3n[nH]c(-c4ccccc4)c32)o1 (stereo unspecified),i,?,?,i,i,i
O=C(Nc1cccc(O)c1)c1ccc2c(c1)C(=O)N(Cc1ccco1)C2=O,?,i,i,?,i,?
O=C(c1cc2cc([N+](=O)[O-])ccc2oc1=O)n1cccn1,i,31.6µM,i,31.6µM,79.4µM,?
C#CCOCCOCCOCCNc1nc(N2CCN(C(=O)CCCCCCCCCCNC(=O)[C@@H](CCC(=O)O)n3cc(CCCCCN)nn3)CC2)nc(N2CCN(C(=O)CCCCCCCCCCNC(=O)[C@H](CCCCN)n3cc(C[C@@H](C)CC)nn3)CC2)n1,i,89µM,?,nt,i,i
CNCCc1cnc(CCC(c2ccccc2)c2ccccc2)[nH]1,i,nt,nt,nt,i,nt
CC1CCN(C(=O)c2cccc(NC(=O)c3nsc4ccccc34)c2)CC1,i,i,i,i,i,i
COCCN1C(=O)/C(=C/c2ccc(OCc3ccc(C(=O)O)cc3)c(OC)c2)SC1=Nc1ccccc1,?,28µM,i,50µM,i,i
O=C(O)CN1C(=O)/C(=C\c2ccccc2OCc2ccc(Cl)cc2Cl)SC1=S,18µM,45µM,i,20µM,i,?
O=C(COC(=O)c1cccc(Br)c1)NCCNC(=O)COC(=O)c1cccc(Br)c1,i,i,i,i,i,i
CC(C)(C)n1ncc2c(=O)n(Cc3ccc(Cl)c(C(F)(F)F)c3)cnc21,nt,nt,nt,nt,i,i
CCCC(=O)O[C@]1(C(=O)COC(=O)CC)[C@@H](C)C[C@H]2[C@@H]3CCC4=CC(=O)C=C[C@@]4(C)[C@@]3(F)[C@H](O)C[C@@]21C,nt,nt,i,nt,nt,nt
COc1cccc(/C=C2\Oc3cc(OCC(=O)N4CCC[C@H]4C(=O)O)ccc3C2=O)c1,i,45µM,i,i,i,i
O=C(NC(=S)NNC(=O)c1ccccc1[N+](=O)[O-])c1ccccc1,?,i,i,i,i,i
O=[N+]([O-])c1c(NCCCO)cc(SCc2ccco2)c2nonc12,i,i,i,50µM,i,i
O=C1/C(=C/c2ccco2)Oc2c1ccc(O)c2CN1CCCCC1,i,22.4µM,i,20µM,79.4µM,?
O=C(Nc1ccc2oc(=O)ccc2c1)c1ccc(-c2cccc(Cl)c2)o1,i,i,i,i,i,i
CCN(c1ccccc1)c1nnc(NC(=O)Nc2cccc(Cl)c2C)s1,i,i,i,i,?,i
Cc1ccc(S(=O)(=O)N2CCN(c3nc(-c4cncn4C)nc4ccccc34)CC2)cc1,nt,nt,nt,nt,i,i
O=C(Nc1ccc2oc(-c3cc(Br)ccc3Cl)nc2c1)c1cc2ccccc2o1,?,?,i,2.82µM,i,i
c1ccc(-c2cn(-c3ccccc3)c3ncnc(N4CCN(c5ccccc5)CC4)c23)cc1,i,i,i,i,i,i
COc1cc([C@@H]2c3cc4c(cc3[C@@H](O[C@@H]3O[C@H]5CO[C@H](C)O[C@H]5[C@H](O)[C@@H]3O)[C@H]3COC(=O)[C@H]23)OCO4)cc(OC)c1OP(=O)(O)O,nt,nt,i,nt,nt,nt
COc1ccc(/C=C(\C#N)c2nc3ccc(C)cc3[nH]2)cc1Oc1ccc(C(F)(F)F)cc1[N+](=O)[O-],2.82µM,i,i,?,i,i
Oc1ccccc1C1C=C(c2ccc3c(c2)OCO3)NC(c2cccc(F)c2)N1 (stereo unspecified),nt,nt,nt,nt,i,?
COc1ccc(S(N)(=O)=O)cc1C(=O)OCC(=O)Nc1ncc(Cl)c(C)c1Cl,i,?,?,nt,i,?
C=C/C(C)=C/C[C@H]1C(=C)CCC2[C@](C)(C(=O)O)CCC[C@@]21C (stereo partly specified),i,8.9µM,?,nt,?,?
SMILES,KAT2A inh,Pol eta inh,GLS inhibitor,POLB inh,Pol kappa inh,POLI inh
Cc1cc(Cl)ccc1N=c1ssnc1Cl,28.2µM,i,i,i,i,?
Cc1ccc2nc(-c3ccc(NC(=O)CSc4nccc(=O)[nH]4)cc3)sc2c1,i,i,i,35µM,i,i
C=CCn1c(SCC(=O)c2ccc(O)c(O)c2)nnc1-c1cccc(Cl)c1,i,15.8µM,i,nt,39.8µM,?
O=C(Nc1ccc(S(=O)(=O)N2CCOCC2)cc1)c1ccc(=O)[nH]c1,i,i,i,13µM,i,?
CCCC1=NN2C(=N)/C(=C\c3ccc(OCCOc4ccc(NC(C)=O)cc4)c(OC)c3)C(=O)N=C2S1,i,79µM,i,?,i,i
CN1C2C=C3C(C#N)=C(N)C(C#N)(C#N)[C@@H](c4cccc(F)c4)[C@@H]3C1CC2 (stereo partly specified),i,i,i,i,i,20µM
CC(=O)c1ccc(N2CCN(c3ncnc4onc(C)c34)CC2)cc1,i,i,i,i,i,i
O=C(O)c1ccc(N2C(=O)/C(=C/C=C/c3ccccc3)SC2=S)cc1,i,50.1µM,?,?,i,?
Cc1ccc(NC2=C/C(=N\S(=O)(=O)c3cccs3)c3ccccc3C2=O)c(C)c1,i,i,i,i,i,?
Cc1ccc(NC(=O)C(c2ccc(Cl)cc2)N2CCCCC2)cc1 (stereo unspecified),2.2µM,i,i,i,i,i
CC1=C(/C=C/C(C)=C/C=C/C(C)=C/C(=O)O)C(C)(C)CCC1,31.6µM!,i,i,i,?,i
Fc1ccc(C(c2ccc(F)cc2)N2CCN(CC=Cc3ccccc3)CC2)cc1,nt,nt,i,nt,i[19.4 µM],nt
O=C(/C=C\c1ccco1)Oc1cccc2cccnc12,i,i,i,22µM,?,25µM
O=C(Nc1cccc(Cl)c1)OCC#CCCl,?,nt,nt,nt,27µM,nt
COc1ccc(/C=N/NC(=O)c2ccco2)cc1COc1ccc(F)cc1,i,i,i,?,i,79µM
O=C(NN1C(=O)/C(=C/c2ccc(O)cc2)SC1=S)c1ccccc1O,i,79µM,i,i,i,?
Cc1ccc(NC(=O)Nc2nnc(-c3ccncc3)s2)cc1C,i,89µM,i,i,?,22µM
CC(=O)c1sc2nc(-c3ccco3)ccc2c1N,?,28.2µM,?,12.6µM,79.4µM,5.01µM
CC(C)c1ccc(NS(=O)(=O)c2ccc3[nH]cc(C(=O)N4CCC(C(N)=O)CC4)c(=O)c3c2)cc1,i,18µM,i,50µM,i,?
CCOC(=O)c1cnc2nc(NCc3ccc(OC)c(OC)c3)[nH]n2c1=O,i,20µM,i,35µM,i,?
CN(N=O)c1ccc(/C=C/c2ccccc2)cc1,nt,nt,nt,nt,i,i
Cc1cc(C(=O)CSc2nnc(-c3ccco3)o2)c(C)n1C,i,i,i,nt,?,35µM
COCCNc1ncnc2ccc(-c3ccccc3C(F)(F)F)cc12,?,nt,nt,nt,i,nt
CCOC(=O)C1=C(COC(=O)c2sccc2C)NC(=O)NC1C (stereo unspecified),i,i,i,nt,i,i
Cc1nc2cnc(N3CCNCC3)nc2n(CCC#N)c1=O,28µM,nt,nt,nt,i,nt
